Results: ChEMBL document CHEMBL1157539, “Thousands of chemical starting points for antimalarial lead identification” (Nature, 2010)

These compounds were tested on HepG2 (assay: GSK_TCMDC: Percent inhibition of human HepG2 cell line. Test compounds present at 10uM.).
Assay type: functional

Row | SMILES | Inhibition
1 | O=C(/C=C/c1ccc(Cl)c(Cl)c1)NCCCCCCN1CCN(C(=O)Nc2ccc(Cl)c(C(F)(F)F)c2)CC1 | 47%
2 | CS(=O)(=O)CCNCc1cccc(-c2cc3c(Nc4ccc5c(cnn5Cc5ccccc5)c4)ncnc3s2)c1.O=C(O)C(F)(F)F | 36%
3 | CN(Cc1ccc(C#N)cc1)C1CCN(c2cc(NC(=O)c3cccc(F)c3)ccn2)CC1.O=C(O)C(F)(F)F | 9%
4 | Cc1ccc2[nH]c(-c3ccc(C=CC(=O)NC4CCN(Cc5ccccc5)CC4)cc3)nc2c1 | 9%
5 | CC(=O)N(Cc1ccc(CC(C)NCCc2cccc(Cl)c2)cc1)Cc1ccc(CC(C)NCCc2cccc(Cl)c2)cc1 (stereo unspecified) | 98%
6 | Cn1c(NC2CCN(CC3CCN(C(=O)/C=C/c4ccc(Cl)c(Cl)c4)CC3)CC2)nc2ccccc21 | 99%
